Measurements as given in PubChem BioAssay (NCATS).
Inconclusive results are not listed. The source made the active and inactive calls. Unless noted, calls follow the shape of the dose curve; as a rule, active = well fitted curve in either direction with a large enough effect (not every such curve was filed as active); inconclusive = small, poorly fitted or top-dose-only effect, or another doubt; inactive = flat fitted curve, though single readings scatter.

The compounds below were run against Glucocorticoid receptor (Homo sapiens) (UniProt P04150) (assay: GR-EFC Redistribution (AID 451; calls by dose curve; also: potency is read from the fitted curve at half-maximal effect)). Settings: CHO-K1 GR-EFC translocation, beta-gal luminescence, 2 h.
Sequence of Glucocorticoid receptor (Homo sapiens) (P04150 whole entry, looked up, the tested form may be a part): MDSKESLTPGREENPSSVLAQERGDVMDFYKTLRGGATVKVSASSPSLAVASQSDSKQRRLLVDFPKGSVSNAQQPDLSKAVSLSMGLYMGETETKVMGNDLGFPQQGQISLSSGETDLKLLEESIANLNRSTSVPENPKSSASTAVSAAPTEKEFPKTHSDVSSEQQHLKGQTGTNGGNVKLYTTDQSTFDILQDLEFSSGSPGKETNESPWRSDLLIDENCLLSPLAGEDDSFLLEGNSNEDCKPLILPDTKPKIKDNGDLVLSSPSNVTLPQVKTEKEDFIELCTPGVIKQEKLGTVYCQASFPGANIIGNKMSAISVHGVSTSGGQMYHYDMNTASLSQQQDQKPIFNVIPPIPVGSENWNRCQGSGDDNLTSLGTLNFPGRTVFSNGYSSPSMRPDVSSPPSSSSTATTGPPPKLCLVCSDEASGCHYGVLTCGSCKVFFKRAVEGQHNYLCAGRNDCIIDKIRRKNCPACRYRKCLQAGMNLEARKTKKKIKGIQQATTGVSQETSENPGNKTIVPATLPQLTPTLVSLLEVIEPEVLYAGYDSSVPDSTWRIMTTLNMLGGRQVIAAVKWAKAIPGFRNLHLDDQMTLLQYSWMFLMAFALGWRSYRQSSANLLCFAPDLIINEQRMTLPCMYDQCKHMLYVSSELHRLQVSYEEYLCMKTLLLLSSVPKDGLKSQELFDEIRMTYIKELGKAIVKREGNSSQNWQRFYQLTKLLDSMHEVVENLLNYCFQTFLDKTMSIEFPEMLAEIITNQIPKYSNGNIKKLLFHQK
In short: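 CHO-K1 cells stably expressing nuclear-localized β-gal enzyme acceptor and GR fused C-terminally to the enzyme donor fragment; ligand-driven nuclear translocation restores β-gal by complementation. Compounds titrated up to 46 uM final, 2 h at 37 °C; luminescence read.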

Compound | Potency
C/C=C1\C[C@H](C)[C@](O)(CO)C(=O)OCC2=CCN3CC[C@@H](OC1=O)[C@@H]23 | > 46 µM (inactive)
Oc1cc2c(cc1O)[C@H]1c3ccccc3CN[C@H]1CC2 | > 46 µM (inactive)
O=c1ccc2cc(O[C@@H]3O[C@@H](CO)[C@@H](O)[C@@H](O)[C@H]3O)c(O)cc2o1 | > 46 µM (inactive)
C[C@@H]1CCC/C=C\[C@H]2C[C@H](O)C[C@@H]2[C@H](O)/C=C\C(=O)O1 | > 46 µM (inactive)
CCCCCCCCCCCCCC(=O)O[C@H]1[C@@H](C)[C@@]2(O)[C@@H](C=C(CO)C[C@]3(O)C(=O)C(C)=C[C@@H]23)C2C(C)(C)[C@]21OC(C)=O (some centres not stated) | > 46 µM (inactive)
CC(C)(C)[C@@]1(O)C[C@@H]2OC(=O)C[C@@]23C(=O)O[C@H]2OC(=O)[C@@H](O)[C@]231 | > 46 µM (inactive)
CC(C)[C@@]1(NC(=O)[C@@H]2C[C@H]3c4cccc5[nH]cc(c45)C[C@@H]3N(C)C2)O[C@@]2(O)[C@H]3CCCN3C(=O)[C@@H](Cc3ccccc3)N2C1=O | > 46 µM (inactive)
O=c1cccc2n1C[C@@H]1C[C@H]2CN2CCCC[C@H]12 | > 46 µM (inactive)
CC1=CC(=O)C2=C(C)C[C@H](O)[C@@H]3[C@@H](OC(=O)[C@H]3C)[C@H]12 | > 46 µM (inactive)
COc1cc2c(cc1O)CCN[C@H]2C | > 46 µM (inactive)
CC1=C2[C@@H]3OC(=O)[C@H](C)[C@H]3CC[C@@]2(C)C=CC1=O | > 46 µM (inactive)
COc1cc2c(cc1O)-c1c(O)c(OC)cc3c1[C@H](C2)N(C)CC3 | > 46 µM (inactive)
CC[C@@H]1CN2CC[C@@H]1C[C@H]2[C@@H](O)c1ccnc2ccc(OC)cc12 | > 46 µM (inactive)
COc1cc2c(cc1OC)-c1c(OC)c(OC)c(CO)c3c1[C@H](C2)N(C)CC3 | > 46 µM (inactive)
COC[C@H]1OC(=O)c2coc3c2[C@@]1(C)C1=C(C3=O)[C@H]2CCC(=O)[C@@]2(C)C[C@H]1OC(C)=O | > 46 µM (inactive)
C[C@H]1C(=O)O[C@H]2CCN3CC=C(COC(=O)[C@](C)(O)[C@@]1(C)O)[C@H]23 | > 46 µM (inactive)
C[C@H]1CCCC=CC2C[C@H](O)C[C@@H]2[C@H](O)/C=C\C(=O)O1 (some centres not stated) | > 46 µM (inactive)
COC1=C[C@H]2[C@@H]3Cc4ccc(OC)c(O)c4[C@@]2(CCN3C)CC1=O | > 46 µM (inactive)
OC[C@H]1CCCN2CCCC[C@@H]12 | > 46 µM (inactive)
CC(C)(O)[C@H]1[C@H]2OC(=O)[C@@H]1[C@]1(O)C[C@H]3O[C@]34C(=O)O[C@H]2[C@]14C | > 46 µM (inactive)
C=C1C/C(=C\C)C(=O)O[C@@H]2CCN3CC=C(COC(=O)[C@]1(C)O)[C@H]23 | > 46 µM (inactive)
COc1ccc(C[C@@H]2NC[C@H](O)[C@H]2OC(C)=O)cc1 | > 46 µM (inactive)
Oc1cc2c(cc1O)[C@H]1c3ccccc3CN[C@@H]1CC2 | > 46 µM (inactive)
COc1cc2c(cc1OC)-c1c(O)c(OC)cc3c1[C@@H](C2)N(C)CC3 | > 46 µM (inactive)
CCN1C[C@@]2(C)CC[C@H](O)[C@@]34[C@@H]5C[C@H]6[C@H](O)[C@@H]5[C@](O)(C[C@@H]6OC)[C@H](C[C@@H]23)[C@H]14 | > 46 µM (inactive)

These compounds were tested against Mitogen-activated protein kinase 10 (Mus musculus) (UniProt Q61831) (assay: JNK3 AlphaScreen Assay (AID 530;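 also: kinase came from lysate of stimulated human HepG2 cells; signal reports phosphorylation of biotinylated GST-cJun 1-79 at Ser73 with 10 µM ATP; % is scaled to controls: 0 for no effect and ±100 for the full control effect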)). Settings: JNK3 lysate, c-Jun phosphorylation; series mostly up to 57.1 µM; activity change, negative = inhibition: at the top concentration.
In short: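 Phosphorylation of biotinylated GST-cJun(1-79) at Ser73 is measured by AlphaScreen proximity luminescence. Enzyme is JNK3 in HepG2 lysates activated with interleukin-1beta and tumor necrosis factor alpha; ATP is 10 uM final.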

Compound | activity change, negative = inhibition
C/C=C1\C[C@H](C)[C@](O)(CO)C(=O)OCC2=CCN3CC[C@@H](OC1=O)[C@@H]23 | 5.94% (inactive)
ClC1=C(Cl)C2(Cl)C3C(Cl)C(Cl)CC3C1(Cl)C2(Cl)Cl (configuration not stated) | 3.34% (inactive)
O=c1ccc2cc(O[C@@H]3O[C@@H](CO)[C@@H](O)[C@@H](O)[C@H]3O)c(O)cc2o1 | -3.7% (inactive)
C[C@@H]1CCC/C=C\[C@H]2C[C@H](O)C[C@@H]2[C@H](O)/C=C\C(=O)O1 | -11.6% (inactive)
CCCCCCCCCCCCCC(=O)O[C@H]1[C@@H](C)[C@@]2(O)[C@@H](C=C(CO)C[C@]3(O)C(=O)C(C)=C[C@@H]23)C2C(C)(C)[C@]21OC(C)=O (some centres not stated) | 11.3% (inactive)
CC(C)(C)[C@@]1(O)C[C@@H]2OC(=O)C[C@@]23C(=O)O[C@H]2OC(=O)[C@@H](O)[C@]231 | 0.0126% (inactive)
CC(C)[C@@]1(NC(=O)[C@@H]2C[C@H]3c4cccc5[nH]cc(c45)C[C@@H]3N(C)C2)O[C@@]2(O)[C@H]3CCCN3C(=O)[C@@H](Cc3ccccc3)N2C1=O | -27.6% (inactive)
O=c1cccc2n1C[C@@H]1C[C@H]2CN2CCCC[C@H]12 | -19.5% (inactive)
CC1=CC(=O)C2=C(C)C[C@H](O)[C@@H]3[C@@H](OC(=O)[C@H]3C)[C@H]12 | 4.08% (inactive)
COc1cc2c(cc1O)CCN[C@H]2C | 9.5% (inactive)
CC1=C2[C@@H]3OC(=O)[C@H](C)[C@H]3CC[C@@]2(C)C=CC1=O | 12.7% (inactive)
COc1cc2c(cc1O)-c1c(O)c(OC)cc3c1[C@H](C2)N(C)CC3 | -8.42% (inactive)
CC[C@@H]1CN2CC[C@@H]1C[C@H]2[C@@H](O)c1ccnc2ccc(OC)cc12 | 7.55% (inactive)
COc1cc2c(cc1OC)-c1c(OC)c(OC)c(CO)c3c1[C@H](C2)N(C)CC3 | 7.45% (inactive)
COC[C@H]1OC(=O)c2coc3c2[C@@]1(C)C1=C(C3=O)[C@H]2CCC(=O)[C@@]2(C)C[C@H]1OC(C)=O | -26.8% (inactive)
C[C@H]1C(=O)O[C@H]2CCN3CC=C(COC(=O)[C@](C)(O)[C@@]1(C)O)[C@H]23 | -1.69% (inactive)
C[C@H]1CCCC=CC2C[C@H](O)C[C@@H]2[C@H](O)/C=C\C(=O)O1 (some centres not stated) | 1.62% (inactive)
COC1=C[C@H]2[C@@H]3Cc4ccc(OC)c(O)c4[C@@]2(CCN3C)CC1=O | -18.3% (inactive)
OC[C@H]1CCCN2CCCC[C@@H]12 | 15% (inactive)
CC(C)(O)[C@H]1[C@H]2OC(=O)[C@@H]1[C@]1(O)C[C@H]3O[C@]34C(=O)O[C@H]2[C@]14C | -11% (inactive)
[Cd+2].[Cl-].[Cl-] | -12.4% (inactive)
C[C@@H]1O[C@@H](O[C@H]2C[C@@H](O)[C@]3(CO)[C@@H]4[C@@H](O)C[C@]5(C)[C@H](C6=CC(=O)OC6)CC[C@@]5(O)[C@H]4CC[C@@]3(O)C2)[C@H](O)[C@H](O)[C@@H]1O | 6.11% (inactive)
C=C1C/C(=C\C)C(=O)O[C@@H]2CCN3CC=C(COC(=O)[C@]1(C)O)[C@H]23 | 7.6% (inactive)
COc1ccc(C[C@@H]2NC[C@H](O)[C@H]2OC(C)=O)cc1 | -5.87% (inactive)
Oc1cc2c(cc1O)[C@H]1c3ccccc3CN[C@@H]1CC2 | -21.8% (inactive)
COc1cc2c(cc1OC)-c1c(O)c(OC)cc3c1[C@@H](C2)N(C)CC3 | -10% (inactive)
CCN1C[C@@]2(C)CC[C@H](O)[C@@]34[C@@H]5C[C@H]6[C@H](O)[C@@H]5[C@](O)(C[C@@H]6OC)[C@H](C[C@@H]23)[C@H]14 | 19.3% (inactive)
